Holding throughout (assay): NCI-60 one-dose screen, 48 h (100 = growth as untreated, 0 = no growth, -100 = all killed)
Common to all, as to details: 10 µM unless noted

Assay [1] concerns SK-MEL-2 melanoma.
Assay [2] relates to EKVX NSCLC.
Assay [3] relates to SN12C renal.
In assay [4] the test system is UO-31 renal.
In assay [5] the test system is TK-10 renal.
The subject of assay [6] is ACHN renal.
The subject of assay [7] is CAKI-1 renal.
The subject of assay [8] is A498 renal.
Assay [9] concerns CCRF-CEM leukemia.
For assay [10], the system named is MOLT-4 leukemia.
Assay [11] concerns SR leukemia.
For assay [12], the system named is RPMI-8226 leukemia.
For assay [13], the system named is OVCAR-8 ovarian.
Assay [14] concerns OVCAR-5 ovarian.
Assay [15] has as its system OVCAR-4 ovarian.
The subject of assay [16] is SK-OV-3 ovarian.
In assay [17] the test system is IGROV1 ovarian.
Assay [18] concerns HS 578T breast.
Assay [19] relates to NCI/ADR-RES ovarian.
Assay [20] concerns OVCAR-3 ovarian.

The structures appear in SMILES notation. This is part of a sample that, as a whole, favours compounds with a hit. Of some 83,000 tested, about 20% had one in any assay.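 A percent growth of 40 corresponds to 60% growth inhibition; 0 means no net growth; -100 means all cells died. Active threshold: below 10.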 A number with no mark means an inactive call. The source made the active and inactive calls.

`COC(=O)c1nc(-c2ccccc2)oc1S(=O)(=O)NCC(c1ccc(Cl)cc1)N1CCOCC1` (centres undefined): the growth in assay [1] was 80.9%; in [2] it was 96.7%; in assay [3], 81.2%; in [4], 60%; in assay [5] it was 62.3%; in assay [6], 64.7%. Also, the growth in assay [7] was 71.2%; in assay [8], 90.4%; in assay [9], -21% (active); in [10] it was 7.96% (active); in assay [11] it was 1.88% (active); in [12] it was 7.86% (active). The growth in [13] is 65%; in assay [14], 77.7%; in [15], 86.2%; in assay [16], 97%; in assay [17], 61.1%; in [18], 85.8%. For the same compound, the growth in assay [19] is 97.9%.

Regarding `O=S(=O)(Oc1ccc(Br)cc1)c1ccc(Cl)cc1`, the growth was 116% in [1]; 95.7% in [2]; 105% in assay [3]; 82.3% in assay [4]; 84.1% in assay [5]; 117% in [6]. In addition, the growth in assay [7] was 105%; in assay [8] it was 86.6%; in [9], 97%; in assay [10], 85.1%; in assay [11] it was 98.3%; in [12], 99.7%. The growth in assay [13] is 106%; in assay [14], 92.5%; in assay [15], 98.9%; in [16] it was 108%; in assay [17], 98.8%; in assay [18] it was 104%. In addition, the growth in assay [19] was 96.2%.

Turning to `COc1ccc(C#Cc2ccc(=O)oc2-c2cc(OC)c(OC)c(OC)c2)cc1O`, the growth in assay [1] was 61.6%; in assay [2] it was 79.8%; in [3], 58%; in assay [4], 37.9%; in assay [5], 81.8%; in assay [6] it was 62%. Moreover, the growth is 22.8% in [7]; 56.6% in assay [8]; 18.5% in assay [9]; 15.1% in [10]; 13.7% in [11]; 18.2% in assay [12]. Further, the growth in [13] was 69.6%; in [14] it was 43%; in [16], 47.2%; in assay [17], 37.5%; in assay [20] it was -4.92% (active); in assay [18], 54.5%. The growth in assay [19] is 19.6%.

Turning to `FC(F)(F)c1ccc(Cn2cc(CSc3nc4ccccc4s3)nn2)cc1`, the growth in assay [1] was 95.6%; in assay [2], 99.5%; in assay [3], 99.9%; in assay [4] it was 78.7%; in assay [5], 97.6%; in [6], 101%. Further, the growth in assay [7] was 84.3%; in assay [8], 86%; in assay [9], 91%; in assay [10] it was 98.1%; in assay [11], 96.3%; in assay [12] it was 96.7%. Besides, the growth in assay [13] was 91%; in assay [14] it was 98.6%; in assay [15], 94.8%; in [16] it was 104%; in [17], 97.7%; in assay [18], 88.6%. Further, the growth in assay [19] is 95.7%.

`Cc1ccc(/C=C/C(=O)c2cccc(OCCCOc3cccc(C(=O)/C=C/c4ccc(C)cc4)c3)c2)cc1`: the growth in assay [1] was 105%; in assay [2], 80%; in assay [3] it was 79.6%; in assay [4], 64%; in assay [5], 120%; in assay [6] it was 78.6%. Moreover, the growth is 68.1% in [7]; 86.4% in [8]; 73.6% in assay [9]; 85.1% in assay [10]; 25.9% in assay [11]; -0.643% (active) in [12]. Moreover, the growth in assay [13] was 87.5%; in assay [14] it was 124%; in assay [15], 65.3%; in assay [16] it was 99.2%; in assay [17], 77.2%; in assay [18] it was 86.1%. Moreover, in [19], the growth is 91.4%.

Turning to `COc1cc(-c2nc3sccn3c2-c2ccnc(NCCNS(=O)(=O)c3ccc(Cl)cc3)n2)ccc1F`, the growth in [1] is 12.6%; in assay [2], 48.8%; in assay [3], 37.4%; in [4], 6.85% (active); in [5] it was 55.1%; in assay [6] it was 20.4%. Besides, the growth in [7] was 19.6%; in [8], 52.8%; in [9], 6.78% (active); in assay [10] it was -3.87% (active); in [11], 34.5%; in assay [12] it was -18.9% (active). Also, the growth in [13] is 12.3%; in assay [14] it was 112%; in [15] it was 21.3%; in [16], 54.4%; in [17] it was 41.8%; in assay [20], 43.1%. Moreover, the results for the growth in assay [18] and in [19] were 49.5% and 13.7%, respectively.

For the compound `COc1ccc(/C=C(/c2ccccc2)[N+](=O)[O-])c(OC)c1`, the growth is -6.4% (active) in assay [1]; 36.2% in assay [2]; -20.5% (active) in assay [3]; -97.6% (active) in [4]; -26% (active) in assay [5]; -72.4% (active) in assay [6]. In addition, the growth is -25.5% (active) in assay [7]; 51.5% in [8]; 7.93% (active) in assay [9]; 6.93% (active) in assay [10]; 6.7% (active) in assay [11]; 1.5% (active) in [12]. Besides, the growth in [13] is 15.8%; in assay [14], -9.82% (active); in assay [15], 14.4%; in assay [16], 42.7%; in [17], -35.9% (active); in [18], 46.1%. In addition, in [19], the growth was -4.93% (active).

Consider `COC1=C(C)C(=O)N2[C@@H]1[C@H](c1ccccc1)OC21C=CC(=O)C=C1`, for which the growth is 11.1% in assay [1]; 70.3% in assay [2]; 0.448% (active) in assay [3]; -42.9% (active) in [4]; 20.8% in assay [5]; -29.3% (active) in assay [6]. Besides, the growth in assay [7] was -59.6% (active); in assay [8], 92.7%; in assay [9], -19.7% (active); in assay [10], -4.79% (active); in assay [11], 2.4% (active); in [12] it was -20.7% (active). In addition, the growth was 19.4% in assay [13]; -56.1% (active) in assay [14]; 33.4% in assay [15]; 112% in [16]; -20.7% (active) in assay [17]; -4.05% (active) in assay [20]. Also, the growth in [18] is 32.6%; in assay [19] it was 20.1%.

Values taken from PubChem BioAssay (NCI).
